Inconclusive results are not listed. Activity calls are given as the source filed them. Calls follow the shape of the dose curve; as a rule, active = well fitted curve in the direction sought with a large enough effect; inconclusive = small, poorly fitted or top-dose-only effect, or another doubt; inactive = no such curve, though single readings can be large; an effect the other way counts as inactive or inconclusive.
How the values were obtained:
[1] = target: Glutathione peroxidase 1 (Homo sapiens) (UniProt P07203); experiment: Primary qHTS Assay for Inhibitors of Recombinant Selenoprotein Glutathione Peroxidase 1 (GPX1) (AID 1845191); also: nearly all actives have a fitted effect of over 65% in size
Glutathione peroxidase 1 (Homo sapiens), sequence (P07203 whole entry, looked up): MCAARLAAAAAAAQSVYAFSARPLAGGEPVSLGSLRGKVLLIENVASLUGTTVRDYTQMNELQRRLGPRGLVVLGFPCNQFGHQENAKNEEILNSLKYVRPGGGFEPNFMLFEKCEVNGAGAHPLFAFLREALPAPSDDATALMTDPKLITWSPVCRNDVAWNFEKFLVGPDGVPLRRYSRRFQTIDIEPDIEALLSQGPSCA
Method in brief: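 GPX1 10 nM, GR 100 nM, GSH 1 mM, NADPH 0.5 mM, CHP 0.5 mM (final). 30-min cpd preincubation, RT. Ex340/Em450 read t=0, t=15 min.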

[2] = target: Phospholipid hydroperoxide glutathione peroxidase GPX4 (Homo sapiens) (UniProt P36969); experiment: Primary qHTS Assay for Inhibitors of Recombinant Selenoprotein Glutathione Peroxidase 4 (GPX4) (AID 1845192); also: nearly all actives have a fitted effect of over 65% in size
Phospholipid hydroperoxide glutathione peroxidase GPX4 (Homo sapiens), sequence (P36969 whole entry, looked up): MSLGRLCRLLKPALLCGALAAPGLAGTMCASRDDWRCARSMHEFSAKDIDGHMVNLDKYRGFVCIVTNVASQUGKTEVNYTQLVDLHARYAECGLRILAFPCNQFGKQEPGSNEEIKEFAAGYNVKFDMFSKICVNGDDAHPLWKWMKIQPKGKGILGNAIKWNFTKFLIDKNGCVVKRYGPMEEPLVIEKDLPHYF
Method in brief: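 qHTS, GR-coupled: GPX4 200 nM + cpd 30 min RT → GSH 1 mM, NADPH 0.5 mM, GR 100 nM → CHP 0.5 mM start; fluor 340/450 at t0 and t15 min; no-enzyme wells as control.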

[3] = target: Luciferin 4-monooxygenase (Photinus pyralis) (UniProt P08659); experiment: Primary firefly luciferase (FLuc) qHTS assay for identification of artifact compounds. (AID 1845220); settings: outcome: dose series up to 54.1 µM unless noted; also: nearly all actives have a fitted effect of over 60% in size
Method in brief: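 Reaction readout was CCD-imaged luminescence, taken 5 min after adding 10 nM purified firefly enzyme to compound-treated wells holding 10 uM luciferin and ATP in pH 7.6 buffer.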

[4] = Primary fluorescence-based thiol-reactive (MSTI) qHTS assay for identification of artifact compounds. (AID 1845221);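 also: series mostly up to about 54 µM; thiol-reactive compounds lower the probe fluorescence signal; nearly all actives have a fitted effect of over 65% in size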
Method in brief: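 A multi-concentration qHTS design tested compounds against 4 uM MSTI, pH 7.4 phosphate-buffered saline. Plates were protected from light for 1 h at room temperature before imaging fluorescence.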

[5] = test system: Nanoluciferase (engineered Oplophorus gracilirostris luciferase); experiment: Primary Nanoluciferase (NLuc) qHTS assay for identification of artifact compounds. (AID 1845222);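 also: NLuc secreted into diluted conditioned medium of S16 cells; series mostly up to about 54 µM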
Method in brief: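 Concentration-response data were obtained by luminescence after 5 min with Nano-Glo substrate at 1:100. The enzyme was diluted S16 NLuc-expressing cell medium, preincubated with compound for 15 min at RT. Curves were fitted with a 4-parameter Hill model.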

Measured: Potency

CS(=O)(=O)c1ccc([C@@H](O)[C@@H](CF)NC(=O)C(Cl)Cl)cc1
inactive: all assays above

Cc1cccc(Nc2cc(Cl)nc(SCC(=O)O)n2)c1C
not listed: [5]
inactive: all other assays above

C/C(=C(\CCOP(=O)(O)O)SC(=O)c1ccccc1)N(C=O)Cc1cnc(C)nc1N
inactive: [1] inactive [at 4.49 µM] | [2] inactive [at 4.52 µM]

C[C@]12CC[C@@H]3c4ccc(O)cc4CC[C@H]3[C@@H]1CC[C@@H]2OC(=O)CCC1CCCC1
inactive: all assays above

O=c1[nH]cnc2c1ncn2[C@@H]1O[C@H](CO)[C@@H](O)[C@H]1O
inactive: all assays above

Cc1ccc(C(C)C)cc2c(C)ccc1-2
inactive: [2]
